For 92 compounds, activation results are on record in PubChem BioAssay AID652039 (The Scripps Research Institute Molecular Screening Center, 2013).

SMILES strings stand for the structures. Hit rate of the full screen: of about 370,000 compounds, about 3,300 (0.89%) were called active.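 How the source made its calls: active means activation above the mean of all tested compounds plus 3 SD, computed per campaign excluding outliers beyond control limits (cut at about 13% in these data); inactive means the rest.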 What follows is part of a selection rich in actives, with near analogues and random picks from the rest.

The target of the experiment is Kallikrein-7 (Homo sapiens) (UniProt P49862). Description: activation of human kallikrein-7 proenzyme – biochemical, fluorescence intensity, primary screen (AID 652039). The conditions noted are these: purified proKLK7, EDANS-DABCYL substrate fluorescence; at 7 µM; stronger effect = higher value; 100% is mature enzyme control, 0% vehicle.
Chain of Kallikrein-7 (Homo sapiens) (P49862 whole entry, looked up): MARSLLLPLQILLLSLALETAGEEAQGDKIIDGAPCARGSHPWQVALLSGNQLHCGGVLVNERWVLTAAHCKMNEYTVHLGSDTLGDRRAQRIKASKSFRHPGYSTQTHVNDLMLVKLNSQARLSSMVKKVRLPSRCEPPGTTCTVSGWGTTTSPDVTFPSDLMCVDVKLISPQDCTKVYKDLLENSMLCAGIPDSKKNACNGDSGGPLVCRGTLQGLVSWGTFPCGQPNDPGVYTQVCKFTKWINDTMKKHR
For `COc1ccc2c(C(C)c3ccc(N)cc3)cn(C)c2c1` (configuration not stated), the activation was -0.2% (inactive).

As to `COc1ccc(C(=O)CSc2nnc(-c3cnccn3)n2-c2ccc(C)cc2)cc1`, the activation is 0.34% (inactive).

For `C=CS(=O)(=O)N(Cc1nnn(Cc2ccccc2)c1Br)[C@H](C(=O)OC)C(C)C`, the activation was -0.36% (inactive).

As for `O=C(NCC1COc2ccccc2O1)c1ccc(NC(=O)c2cc(F)ccc2F)cc1` (configuration not stated), the activation was 1.38% (inactive).

For the compound `Cc1ccccc1Nc1c(-c2ccccc2)nc2ncccn12`, the activation is 0.74% (inactive).

On to `OCCNc1nc2ccccc2n1-c1ncnc2sc3c(c12)CCC3`, for which the activation is -0.67% (inactive).

Turning to `C=C(C)C1CC23C(=O)C4(C(=O)c5ccccc5)C[C@@]5(C)CCC(CC2C1(C)C)(C4=O)C35OC` (some centres not stated), the activation is -0.91% (inactive).

Turning to `CN1c2ccccc2-c2nc3ccccc3n2C1c1ccco1` (configuration not stated), the activation is 35.6% (active).

Regarding `CCOc1ccc(-n2c(SCC(=O)Nc3cc(C)c(NC(=O)c4ccccc4)cc3OC)nnc2-c2cccs2)cc1`, the activation is 13.4% (active).

With `CC(=O)N1CCN(Cc2cc(=O)oc3cc(C)ccc23)CC1`, the activation is 0.22% (inactive).

On to `CC(=O)Nc1cncc(-c2ccccc2CO)n1`, for which the activation is -0.16% (inactive).

For `CCC(=O)Nc1ccc2c(c1)C(=O)N(C)[C@@H]1CC[C@@H](CC(=O)NCCc3ccccc3)O[C@H]1CO2`, the activation is -0.14% (inactive).

For `CC(CCN1CCC(C(O)(c2ccccc2)c2ccccc2)CC1)Oc1ccc(Cl)cc1` (configuration not stated), the activation is -0.05% (inactive).

For `COC(=O)[C@]12C[C@H](CC(=O)N3CCN(C(=O)C4CC4)CC3)C(=O)N(CCC3=CCCCC3)C1=C[C@H](C(C)C)O[C@@H]2C1CC1`, the activation is 0.25% (inactive).

Turning to `Cc1c(C)c2c(OCC(=O)N[C@@H](C(=O)O)c3ccccc3)cc3c(c2oc1=O)CCC(C)(C)O3`, the activation is 39.6% (active).

For `CC(C)c1ccc(C(=O)OC2CCOC2=O)cc1` (configuration not stated), the activation was -0.06% (inactive).

For `CC(CCN1CCC(C(O)(c2ccccc2)c2ccccc2)CC1)Oc1ccc(C(F)(F)F)cc1` (configuration not stated), the activation was -0.17% (inactive).

Turning to `COc1cc2c(cc1O)C(SC)=NC(C)(C)C2`, the activation was -0.65% (inactive).

As to `Clc1ccc(-c2cccc3nccn23)cc1`, the activation was 25% (active).

`CN(C(=O)CCn1c(=S)oc2ccccc21)C1CCCCC1`: the activation was -0.28% (inactive).

On to `CCOc1ccc2[nH]c(=O)c(CN(Cc3nnnn3CCc3ccccc3)CC3CCCO3)cc2c1` (configuration not stated), for which the activation was -0.26% (inactive).

For the compound `O=S1(=O)c2c(NCc3ccco3)cccc2Oc2ccccc2CN1Cc1cn(Cc2cccc(C(F)(F)F)c2)nn1`, the activation was -9.73% (inactive).

With `O=C1CC[C@@H](COc2ccc3[nH]cc(-c4ccccc4)c3c2-c2ccccc2)N1`, the activation was -1.38% (inactive).

As to `CCN(CC)C(=O)CC[C@H]1CC[C@]2(CCCN(Cc3ccc(Cl)cc3)C2)O1`, the activation is 0.06% (inactive).

As for `O=C(NCc1ccc(Cl)cc1)C1CCCN(c2nc3ccccc3o2)C1` (configuration not stated), the activation was 0.03% (inactive).

For `COC(=O)C1CN(Cc2cn(Cc3ccc(F)cc3)nn2)CCS(=O)(=O)N1Cc1ccc(Cl)cc1` (configuration not stated), the activation is -0.37% (inactive).

Consider `CC(C)Cc1nc(Nc2ccc(S(=O)(=O)N3CCCC3)cc2)c2nnn(Cc3ccccc3)c2n1`, for which the activation was 18% (active).

For the compound `CSc1ccc(C=Nn2c(-c3ccc(F)cc3)n[nH]c2=S)cc1`, the activation was -0.19% (inactive).

In the case of `Cc1cc(C(=O)OCC(=O)Nc2nccs2)c2ccccc2n1`, the activation was -2.12% (inactive).

Consider `CCCCOCCCNC(=O)C[C@H]1C[C@@]2(C(=O)OC)C(=C[C@H](COCc3ccccc3)O[C@@H]2C)N(Cc2cccc3ccccc23)C1=O`, for which the activation is -0.35% (inactive).

On to `CC(c1c[nH]c2ccccc12)c1c(-c2ccccc2)n(C)c2ccccc12` (configuration not stated), for which the activation was -7.26% (inactive).

`CC(=O)O[C@@]1(C(C)=O)CCC2[C@H]3C=C(C)C4=CC(=O)CC[C@@]4(C)C3CC[C@]21C` (some centres not stated): the activation is 0.5% (inactive).

In the case of `Cn1nc(-c2ccc(Cl)cc2)c2cc(C(=O)NCc3ccco3)sc21`, the activation is -17.3% (inactive).

Regarding `CN(C)CCCn1c(N)c(C#N)c2nc(C#N)c(C#N)nc21`, the activation is 78.7% (active).

For the compound `COc1ccc2c(c1)CN1CN(CCc3ccccc3)S(=O)(=O)CC21` (configuration not stated), the activation is -0.32% (inactive).

For the compound `Cc1ccc(-c2nn(-c3ccccc3)cc2/C=C/C(=O)Nc2cccc(S(N)(=O)=O)c2)cc1`, the activation was 302% (active).

`CN1[C@H](Cc2ccccc2)COc2cccc(N3CCSCC3)c2S1(=O)=O`: the activation is 0.48% (inactive).

Consider `COc1cccc(NC(=O)COc2cc(C)cc3oc(=O)cc(C)c23)c1`, for which the activation is -0.24% (inactive).

Regarding `CNc1cncc(-c2cccc(C(=O)N3CCOCC3)c2)n1`, the activation is 49.4% (active).

`Cc1cc(C(F)(F)F)c(C#N)c(SCC(=O)NC2CC2)n1`: the activation was -0.4% (inactive).

As for `CCCCCn1c(=O)c(C(=O)OCC)c(Cl)c2ccccc21`, the activation was 27.6% (active).

Take `CN(C)c1ccc(NC(=O)NC2CCCCN(Cc3ccc(Cl)cc3)C2=O)cc1` (configuration not stated): the activation is 0.67% (inactive).

For `O=C(CSc1nc2sc3c(c2c(=O)n1-c1ccccc1)CCCC3)NN=Cc1ccc(OCc2ccccc2)cc1`, the activation was -0.01% (inactive).

In the case of `N[C@@H](Cc1ccccc1)C(=O)N1CCC[C@@H]1C(=O)N1CCC2CCN(S(=O)(=O)c3ccccc3)CC21` (some centres not stated), the activation was 0.77% (inactive).

Regarding `CCC(=O)Nc1ccc2nn(-c3ccc(F)cc3)nc2c1`, the activation is 7.33% (inactive).

As to `CCCOc1ccc2c3c(c(=O)oc2c1OCCC)CCC3`, the activation is -1.41% (inactive).

On to `COc1ccc(CNC(=O)COC(=O)C2=Cc3ccccc3OC2)cc1`, for which the activation is 31.2% (active).

For the compound `CC1CCN(C(=O)Cn2cc(C(=O)c3ccco3)c3ccccc32)CC1`, the activation is 0.78% (inactive).

With `Cc1cc2nc(C(F)(F)F)cc(-c3cccs3)n2n1`, the activation is -1.33% (inactive).

`NC(N)=Nc1nc(-c2ccccc2)c2cc(Cl)ccc2n1`: the activation is 14.3% (active).

As for `COC(=O)[C@]12C[C@H](CC(=O)N3CCOCC3)C(=O)N(Cc3ccc(Cl)cc3Cl)C1=C[C@H](C(C)C)O[C@@H]2C1CC1`, the activation was 0.16% (inactive).

On to `Cc1ccccc1SCC(=O)OCC(=O)N1CC(=O)Nc2ccccc21`, for which the activation was 0.52% (inactive).

In the case of `COc1ccc(S(=O)(=O)N/N=C\c2ccc(OC)c(COc3ccc(C)cc3[N+](=O)[O-])c2)cc1`, the activation was 0.18% (inactive).

Regarding `CCC(c1nnnn1Cc1ccco1)N(CCc1ccccc1)Cc1cc2ccc(OC)cc2[nH]c1=O` (configuration not stated), the activation is 21.6% (active).

Turning to `O=C(c1c[nH]c2ccccc12)N1CCC(Oc2cccnc2)CC1`, the activation is 0.8% (inactive).

Regarding `COc1ccc(CCNC(=O)c2cc3sccc3n2C)cc1OC`, the activation is -0.31% (inactive).

`Cc1sc2nc(SCC(=O)c3ccc(O)c(O)c3)n(Cc3ccco3)c(=O)c2c1C`: the activation is -0.81% (inactive).

As for `COc1ccc(S(=O)(=O)N2CCN(C(=O)N(C)C)C2C)cc1` (configuration not stated), the activation is 0.63% (inactive).

For the compound `Cc1ccccc1NC(=O)Cn1c(=O)n(CC2CCCO2)c(=O)c2ccccc21` (configuration not stated), the activation was 0.23% (inactive).

`CCOC(=O)NN1C(=O)c2ccccc2NC1c1ccccc1O` (configuration not stated): the activation was 8.02% (inactive).

Regarding `COC(=O)c1ccccc1-n1cc(COC(=O)NCCc2ccccc2)nn1`, the activation is -0.71% (inactive).

For `Cc1ccc(O)c(CCc2ccccc2)n1`, the activation was -0.18% (inactive).

`C=CCN1[C@H](CC(C)C)COc2cccc(N3CCCC3)c2S1(=O)=O`: the activation was 0.16% (inactive).

In the case of `Cc1ccc(-n2c(SCC(=O)Nc3ccc(S(=O)(=O)Nc4nccs4)cc3)nnc2-c2cccnc2)cc1`, the activation was 0.82% (inactive).

As for `CCOC(=O)c1[nH]c2ccc(OC)cc2c1NC(=O)CCN1CCN(Cc2ccccc2)CC1`, the activation was 13.4% (active).

As to `COc1ccc(N2CCN(CCNS(=O)(=O)c3ccc(C(C)(C)C)cc3)CC2)cc1`, the activation is 0.49% (inactive).

Consider `COc1ccccc1NC(=O)C(C)OC(=O)c1ccc(-n2cnnn2)cc1` (configuration not stated), for which the activation was -0.16% (inactive).

Regarding `COC(=O)c1cnn2c(C(F)(F)F)cc(-c3ccco3)nc12`, the activation was 23.1% (active).

On to `CCOc1ccccc1C1C(C(=O)OC)=CN(C)C=C1C(=O)OC`, for which the activation is 46.1% (active).

As for `CN(CCc1ccccc1)C(=O)Cn1nc(-c2ccccc2)ccc1=O`, the activation was -0.3% (inactive).

`C=C(C)C#CC(Cc1ccccc1)N(CC1CC1)/C(N)=N/C(=O)OCc1ccccc1` (configuration not stated): the activation is -0.43% (inactive).

Take `Cc1nc2ccc(N)nc2nc1C`: the activation is 55.8% (active).

`CCOC(=O)C(=O)N(Cc1ccccc1)c1ccccc1C(=O)Nc1cc(OC)ccc1OC`: the activation is 0.42% (inactive).

Take `COc1cccc(-c2coc3cc4oc(=O)c(CC(=O)O)c(C)c4cc23)c1`: the activation was 0.62% (inactive).

Regarding `CCC(CO)Nc1cccc2c1S(=O)(=O)N(Cc1cn(Cc3ccccc3C(F)(F)F)nn1)Cc1ccccc1O2` (configuration not stated), the activation was 0.4% (inactive).

As for `Cc1ccc(CCNC(=O)c2ccc3nc4ccccc4c(=O)n3c2)cc1`, the activation was -5.82% (inactive).

Turning to `C/C(=N\NC(=O)CNc1cccc2ccccc12)c1ccc(Br)s1`, the activation is 2.95% (inactive).

In the case of `Cc1ccc(CCn2c3c(c4ccccc42)CN(C)CC3)cn1`, the activation was -0.24% (inactive).

Take `CC(C)CCNc1nc(N2CCCC2)c2c(c1C#N)CCN(C)C2`: the activation is -0.46% (inactive).

As for `O=c1c(-c2ccccc2)coc2c(CN3CCOCC3)c(O)ccc12`, the activation is 45.3% (active).

`CCN1CCCC1CNC(=O)c1cc2cc(OC)c(OC)cc2[nH]1` (configuration not stated): the activation is 17.5% (active).

As for `CN(C(=O)c1cc2c(=O)n3ccccc3nc2s1)C1CCCCC1`, the activation is 25.8% (active).

As to `COc1ccc(-n2c(SCC(=O)Nc3ccccc3-c3ccccc3)nnc2-c2cccnc2)cc1`, the activation was -0.23% (inactive).

Consider `CCOC(=O)C1(Cc2ccccc2)CCN(Cc2cn(C(C)=O)c3ccccc23)CC1`, for which the activation is 0.56% (inactive).

For `CCC(=O)Nc1ccc2c(c1)C(=O)N(C)[C@H]1CC[C@H](CC(=O)NCCOC)O[C@@H]1CO2`, the activation was -0.03% (inactive).

With `CN(C)Cc1c(O)ccc2occ(C(O)c3ccccc3)c12` (configuration not stated), the activation is -0.59% (inactive).

In the case of `COc1ccc(C(=O)/C=C/c2ccc(-c3ccccc3)cc2)cc1CSCC(=O)O`, the activation was -2.22% (inactive).

As for `Cc1cc2cc3n(c2nn1)N=C(Cl)CC3`, the activation was 24.3% (active).

As to `Nn1c(SCC(=O)Nc2ccc(S(N)(=O)=O)cc2)nnc1-c1n[nH]c2c1CCC2`, the activation is -0.51% (inactive).

With `C[C@@H]1COc2cccc(N3CCCC3)c2S(=O)(=O)N1C`, the activation is 0.38% (inactive).

Consider `CCOc1ccccc1NC(=O)NC1CCCCCCC1`, for which the activation is 0.05% (inactive).

Consider `CC(=O)C1(C(=O)Nc2nccs2)CC(c2ccccc2C(F)(F)F)=NO1` (configuration not stated), for which the activation is 1.07% (inactive).
